From PubChem BioAssay (NCI) come the findings set out here.

Assay [1] in a line: NCI Yeast Anticancer Drug Screen. Data for the rad50 strain (AID 155).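 Note: 0% = growth of vehicle-only cultures of the same strain.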 The conditions noted are these: S. cerevisiae rad50 strain growth inhibition; at 50.0 µM; active compounds read high. In outline:
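Readout: growth inhibition relative to vehicle-treated cultures. Compound exposure was carried out in a genetically defined yeast strain deficient in DNA damage repair.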

Assay [2] in a line: NCI Yeast Anticancer Drug Screen. Data for the mec2-1 strain (AID 157). Particulars: S. cerevisiae mec2-1 strain, at 50.0 µM, active compounds read high. The method, boiled down:
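Cells of the genetically defined mec2-1 yeast strain are incubated with test compound. Inhibition of growth is calculated against vehicle-treated controls.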

The nature of assay [3]: NCI Yeast Anticancer Drug Screen. Data for the sgs1 mgt1 strain (AID 161).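 Note: 0% = growth of cultures given vehicle only.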 The conditions noted are these: S. cerevisiae sgs1 mgt1 strain, at 50.0 µM, active compounds read high. In outline: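 Read-out: growth inhibition vs vehicle controls. Cells: mutant yeast strain deficient in DNA damage repair.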
Assay [4] can be described thus: NCI Yeast Anticancer Drug Screen. Data for the cln2 rad14 strain (AID 165).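 Note: 0% = growth equal to vehicle treated cultures.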 The conditions noted are these: S. cerevisiae cln2 rad14 strain, at 50.0 µM, active compounds read high. The method, boiled down: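 The screen exposed genetically defined yeast (cln2 rad14) to test compounds and scored growth inhibition relative to vehicle-treated controls.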
Assay [5] in a line: NCI Yeast Anticancer Drug Screen. Data for the bub3 strain (AID 167). Particulars: S. cerevisiae bub3 mutant strain, at 50.0 µM, active compounds read high. In outline:
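Readout: yeast growth inhibition, expressed relative to vehicle-only wells. The test organism is a mutant strain from a panel with lesions in DNA repair or checkpoint genes.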

Assay [6] in a line: NCI Yeast Anticancer Drug Screen. Data for the mlh1 rad18 strain (AID 175). The conditions noted are these: S. cerevisiae mlh1 rad18 strain growth inhibition; at 50.0 µM; active compounds read high. The method, boiled down:
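Compound-treated yeast growth, normalised to vehicle controls. Strain bears defined DNA repair mutations.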

The panel holds about 79,000 compounds, 15% with a hit somewhere; the sample as a whole holds those more often. Values without a mark were called inactive. The source made the active and inactive calls. Cut-off read from the data, not from the text of the source: active = growth inhibition above about 70%; inactive = the rest.

With `CCCCCCCCCC[N+](C)(C)CC(O)CO` (stereo unspecified), the growth inhibition in assay [1] is -51.8%; in assay [2] it was 7.9%; in assay [3], 2.2%; in assay [4], 9.45%; in assay [5] it was -2.85%; in assay [6] it was -11.3%.
Turning to `CCN(/C=C/C=C(C#N)C#N)CC`, the growth inhibition in assay [1] was 6.05%; in assay [2] it was -5.3%; in assay [3], -9.05%; in assay [4], -15.8%; in assay [5], 6.35%; in assay [6] it was -12.7%.
In the case of `Cc1nc2ccccc2n1C(=O)c1c(F)c(F)c(F)c(F)c1F`, the growth inhibition was -35.9% in assay [1]; -17.6% in assay [2]; -28.6% in assay [3]; -18.7% in assay [4]; -9.8% in assay [5]; -18.9% in assay [6].
In the case of `Cc1cc(C)nc(NS(=O)(=O)c2ccc(NC(=O)c3cccc4c(Nc5ccc(S(=O)(=O)N=C(N)N)cc5)c5ccccc5nc34)cc2)n1`, the growth inhibition in assay [1] was 0.75%; in assay [2], 14.7%; in assay [3] it was -10.5%; in assay [4], 37.5%; in assay [5], 26.1%; in assay [6], 15.9%.
As for `O=C(/C=C/c1ccccn1)c1ccc(Cl)cc1`, the growth inhibition in assay [1] is 22.1%; in assay [2], 10.7%; in assay [3], 24.1%; in assay [4] it was 16.9%; in assay [5] it was 22.4%; in assay [6], 13.1%.
Regarding `Brc1ccc(C2CC(c3cccc4ccccc34)=Nc3ccccc3S2)cc1` (stereo unspecified), the growth inhibition in assay [1] is -14.1%; in assay [2], -2.45%; in assay [3], -10.9%; in assay [4] it was -29.2%; in assay [5], 8.7%; in assay [6], 18.1%.
For `Cc1nnc2cc1CCCCCCCCC2`, the growth inhibition in assay [1] is 11.8%; in assay [2], 6.25%; in assay [3], 4.8%; in assay [4], 5.2%; in assay [5] it was -10.8%; in assay [6] it was 4.9%.
As for `N#CC(Cc1ccccc1)C(=O)O` (stereo unspecified), the growth inhibition in assay [1] was 2.05%; in assay [2], 0.5%; in assay [3], -5.35%; in assay [4], 2%; in assay [5], 1.4%; in assay [6] it was 0.8%.
Turning to `Cc1cc(C2(O)CCCc3ccccc32)[n+]([O-])cc1C` (stereo unspecified), the growth inhibition was -17.3% in assay [1]; -2.9% in assay [2]; -9.4% in assay [3]; -4.8% in assay [4]; 0.75% in assay [5]; 2.75% in assay [6].
On to `COC(=O)c1cc(NC(=O)Nc2ccc(F)c([N+](=O)[O-])c2)cc(C(=O)OC)c1`, for which the growth inhibition is 8.9% in assay [1]; 4.85% in assay [2]; -4.6% in assay [3]; 7.3% in assay [4]; -1.3% in assay [5]; 26.8% in assay [6].
In the case of `COc1ccc(C(C)c2cc3c(cc2OC)OCO3)cc1` (stereo unspecified), the growth inhibition is 9.25% in assay [1]; -32.6% in assay [2]; 15.2% in assay [3]; 3.35% in assay [4]; 3% in assay [5]; 10.9% in assay [6].
Take `CC(CC(C)(C)C)C(=O)O` (stereo unspecified): the growth inhibition in assay [1] was -4.05%; in assay [2], -5.75%; in assay [3], 2.55%; in assay [4] it was 1.2%; in assay [5], 6.85%; in assay [6], 7.25%.
As for `COc1nc(OC)c2[nH]cnc2n1`, the growth inhibition in assay [1] was 17.6%; in assay [2], 15.3%; in assay [3], 13.1%; in assay [4], -38.7%; in assay [5], -1.35%; in assay [6], 14.7%.
Regarding `c1ccc(CNC(Cc2ccccc2)c2ccc(OCc3ccccc3)cc2)cc1` (stereo unspecified), the growth inhibition in assay [1] is -15.2%; in assay [2], -17.6%; in assay [3] it was 4%; in assay [4], 11.8%; in assay [5] it was -10.2%; in assay [6], -10.6%.
In the case of `CCN1CCNC(=O)C1c1ccccc1` (stereo unspecified), the growth inhibition in assay [1] was -9.3%; in assay [2] it was 16.1%; in assay [3], -17.2%; in assay [4] it was 1.35%; in assay [5] it was -1.1%; in assay [6], 1.05%.
Regarding `Clc1ccccc1SSc1ccccc1Cl`, the growth inhibition was 21.4% in assay [1]; 23.9% in assay [2]; 22.2% in assay [3]; -9.2% in assay [4]; 28.1% in assay [5]; 29.9% in assay [6].
In the case of `CCCCCCCCCCOC1C(C(C)OCCCN(C)C)OC2OC3(CCCCC3)OC21` (stereo unspecified), the growth inhibition in assay [1] is 91.8% (active); in assay [2], 93.3% (active); in assay [3] it was 40.7%; in assay [4], 16.1%; in assay [5] it was -31.6%; in assay [6], 86.2% (active).
With `COC1=C(C(=O)OC(C)(C)C)[C@]2(C)C(C(=O)OC(C)(C)C)C(OC)=C(C(=O)OC(C)(C)C)[C@]2(C)C1C(=O)OC(C)(C)C` (stereo partly specified), the growth inhibition in assay [1] is 30.6%; in assay [2], 15.4%; in assay [3] it was 22.8%; in assay [4], 17.6%; in assay [5], -3.25%; in assay [6] it was 29.9%.
`Cc1cc(N)ccc1N=Nc1cc(S(=O)(=O)O)c2cccc(S(=O)(=O)O)c2c1`: the growth inhibition in assay [1] was -4.4%; in assay [2], 22.1%; in assay [3], -2.65%; in assay [4], 3.95%; in assay [5] it was 8.85%; in assay [6], -4.55%.
Turning to `COc1c(Cl)cc(NC(=S)C#N)cc1Cl`, the growth inhibition in assay [1] was 20.2%; in assay [2] it was 20%; in assay [3] it was 15.2%; in assay [4] it was 39.6%; in assay [5], 15.4%; in assay [6], -30.9%.
Regarding `FC(F)(F)c1ccc2c(c1)N(CCCN1CCN(CCN3CCCCC3)CC1)c1ccccc1S2`, the growth inhibition in assay [1] was 88.9% (active); in assay [2], 46%; in assay [3], 89% (active); in assay [4], 27.2%; in assay [5] it was 87.4% (active); in assay [6] it was 91.8% (active).
